Assay [1] addresses ATP-dependent translocase ABCB1 (Homo sapiens) (UniProt P08183). Briefly: P-glycoprotein substrate transport blockade – cell-based (AID 377; in the data active = fluorescence slope change above about 50%). As to conditions: MDR1-expressing cells, fluorescent substrate accumulation slope; stronger effect = higher value; concentration not given here.
A short description of assay [2]: compounds altering viability of human ES cells (AID 493140; call rule not given here;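 note: cells exposed to compounds for four days before counting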). Particulars: human embryonic stem cell survival screen; stronger effect = higher value.
Assay [3] is described as follows: P. berghei load reduction in hepatocytes – cell-based, HepG2, luciferase luminescence, HepG2 viability, primary screen (AID 624349; in the data active = parasite load remaining mostly below about 12%, no sharp cut-off; inactive = mostly above about 10%;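 note: 100% = mean of DMSO negative control wells on the same plate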). Particulars: P. berghei liver stage in HepG2, luciferase luminescence, concentration not given here; parasite load remaining: stronger effect = lower value; viability: measured here: HepG2 viability without parasites.
For assay [4], the target named is 6-phosphogluconate dehydrogenase, decarboxylating (Homo sapiens) (UniProt P52209). The experiment in a line: inhibition of human phosphogluconate dehydrogenase – biochemical, recombinant enzyme, NADPH absorbance, primary screen (AID 1159550). As to conditions: recombinant 6PGD, NADPH absorbance 341 nm; at 10 µM; stronger effect = higher value.
Sequence of 6-phosphogluconate dehydrogenase, decarboxylating (Homo sapiens) (P52209 whole entry, looked up): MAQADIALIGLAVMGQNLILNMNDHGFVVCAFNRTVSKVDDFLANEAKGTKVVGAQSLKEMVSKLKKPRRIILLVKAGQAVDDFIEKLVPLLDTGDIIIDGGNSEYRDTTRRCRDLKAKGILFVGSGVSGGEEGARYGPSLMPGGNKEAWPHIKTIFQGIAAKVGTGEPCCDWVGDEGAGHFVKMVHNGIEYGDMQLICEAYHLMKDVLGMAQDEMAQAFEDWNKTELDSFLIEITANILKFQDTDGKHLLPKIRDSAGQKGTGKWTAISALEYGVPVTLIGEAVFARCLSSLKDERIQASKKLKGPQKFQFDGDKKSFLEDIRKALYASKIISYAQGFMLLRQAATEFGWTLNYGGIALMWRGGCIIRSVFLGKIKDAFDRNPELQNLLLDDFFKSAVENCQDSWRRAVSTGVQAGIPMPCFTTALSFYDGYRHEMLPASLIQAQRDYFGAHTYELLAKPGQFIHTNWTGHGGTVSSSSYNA
Assay [5] can be described thus: EMT-state selective cytotoxicity in co-culture – imaging, PC-3E GFP, TEM4-18 mCherry, primary screen (AID 1345086;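 active = compounds killing one labelled cell type while sparing the other, by normalised counts and ratio limits, not self-fluorescent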;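 for all read-outs here: cells exposed to compound for 72 h before imaging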;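 for red/green cell ratio (normalised): normalised mesenchymal count divided by normalised epithelial count so high means epithelial killing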). Particulars: PC-3E GFP / TEM4-18 mCherry co-culture, imaging cell counts, at 1 µM; for red/green cell ratio (normalised): actives lie on both sides.
A short description of assay [6]: viability loss with induced miR-34 in A549 – imaging, A549 dox-inducible miR-34, nuclei and caspase counts, primary screen (AID 1347080;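 active = compounds whose cell count with miR-34 switched on is under 0.7 times the count with it off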). As to conditions: A549 miR-34 inducible, Hoechst nuclei count, 48 h.
Assay [7] addresses NAD(+) hydrolase SARM1 (Homo sapiens) (UniProt Q6SZW1). Briefly: blocking NAD cleavage by SARM1 SAM-TIR – cell lysate, NAD-Glo luminescence (AID 1508614;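 active = compound whose remaining NAD level is above about 45 nM, limit read from the data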;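 note: higher remaining NAD means stronger inhibition of SARM1 NADase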). As to conditions: SAM-TIR HEK293T lysate NADase, at 1 µM, stronger effect = higher value.
In assay [8] the target is Mitogen-activated protein kinase 7 (Homo sapiens) (UniProt Q13164). The experiment in a line: Gal4-ERK5 driven luciferase induction – cell-based, HTS, primary screen (AID 1508626;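 active = luciferase signal above three times the same-plate solvent-only control wells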;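 note: luciferase driven by Gal4-ERK5 fusion binding five Gal4 sites before minimal TATA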). As to conditions: HeLa Gal4-ERK5 transactivation, 18 h, at 5 µM, stronger effect = higher value.
Sequence of Mitogen-activated protein kinase 7 (Homo sapiens) (Q13164 whole entry, looked up, the tested form may be a part): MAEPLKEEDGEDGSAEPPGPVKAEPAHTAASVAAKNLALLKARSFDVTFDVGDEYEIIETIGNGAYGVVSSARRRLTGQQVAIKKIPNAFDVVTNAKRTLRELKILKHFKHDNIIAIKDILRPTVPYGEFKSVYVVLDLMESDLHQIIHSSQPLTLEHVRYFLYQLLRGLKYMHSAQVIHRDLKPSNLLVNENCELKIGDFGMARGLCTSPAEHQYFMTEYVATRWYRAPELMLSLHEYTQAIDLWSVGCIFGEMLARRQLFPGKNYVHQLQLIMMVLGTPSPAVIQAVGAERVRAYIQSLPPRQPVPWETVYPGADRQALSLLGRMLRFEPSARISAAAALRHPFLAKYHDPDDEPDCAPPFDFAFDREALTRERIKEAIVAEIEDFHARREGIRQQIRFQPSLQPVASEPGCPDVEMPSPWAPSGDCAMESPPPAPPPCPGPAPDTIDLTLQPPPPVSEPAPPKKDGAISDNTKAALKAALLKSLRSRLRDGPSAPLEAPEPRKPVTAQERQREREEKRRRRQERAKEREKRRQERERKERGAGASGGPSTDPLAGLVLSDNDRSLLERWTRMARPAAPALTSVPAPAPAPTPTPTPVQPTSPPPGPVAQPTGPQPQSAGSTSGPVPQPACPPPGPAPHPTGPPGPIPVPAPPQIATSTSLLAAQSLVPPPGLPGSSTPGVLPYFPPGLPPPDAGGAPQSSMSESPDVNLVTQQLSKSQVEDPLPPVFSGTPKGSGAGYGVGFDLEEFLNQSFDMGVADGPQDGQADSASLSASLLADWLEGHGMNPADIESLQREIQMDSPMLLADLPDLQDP
The nature of assay [9]: blockers of polyQ-driven CASP3 activation – cell-based (AID 1583). Particulars: polyglutamine-induced caspase-3 activation, cell assay; stronger effect = higher value;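 tested at 10 µM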.
Assay [10] in a line: yeast 75Q aggregation reduction – 75Q-TubU reporter (AID 1593). Particulars: Yeast 75Q polyglutamine aggregation reporter.
A short description of assay [11]: restoration of touch response, mutant HTT neurons – whole organism, C. elegans mechanosensory neurons, N-terminal huntingtin (AID 1599). As to conditions: C. elegans polyQ-huntingtin mechanosensory neurons, stronger effect = higher value.
A short description of assay [12]: blockers of cytochrome c efflux from mitochondria – biochemical, purified mitochondria (AID 1603).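 Note: mouse liver mitochondria challenged with calcium chloride; signal normalized to the plate average as 100%.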 As to conditions: stronger effect = lower value.
The nature of assay [13]: polyglutamine aggregate formation blockers (AID 1604). Particulars: polyglutamine-induced protein aggregation inhibition assay; stronger effect = higher value; tested at 2.5 µM.
Assay [14] is described as follows: glutamate transport activators, MN-1 cells, MN-1 cell line (AID 1612).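 Note: tested at 1 µM final; 0% = mean of DMSO vehicle wells on each plate; positive means more glutamate uptake than control and negative means less.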 As to conditions: MN-1 motor neuron cells, stronger effect = higher value.
The nature of assay [15]: GFP-Q80 aggregate reduction, neuronal-like cells, cell-based, NGF-treated PC12, GFPQ80 (AID 1614).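 Note: lower means fewer inclusions and 0 means no inclusions at all.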 As to conditions: PC12 NGF-treated GFP-polyQ80 inclusion reduction.
Assay [16] in a line: 75Q-TubH aggregate inhibition, S. cerevisiae, yeast (AID 1616). As to conditions: S. cerevisiae 75Q-TubH polyglutamine aggregation suppression; stronger effect = higher value.
Assay [17] concerns Aerobactin synthetase IucA (Klebsiella pneumoniae hvKP1). The experiment in a line: IucA enzyme inhibition, primary screen, biochemical, Spectrum library (AID 1346200; call rule not given here;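 note: 100% = wells without compound and 0% = wells lacking enzyme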). Particulars: malachite green pyrophosphate, A620, at 8 µM, stronger effect = lower value.
Assay [18] is described as follows: chitosan synthesis blockers in C. neoformans – flow cytometry, Cibacron Brilliant Red staining (AID 1347148; call rule not given here;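 note: compound exposure lasted three days at 37 degrees C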). Particulars: Cryptococcus neoformans chitosan, stronger effect = lower value; at 10 µM unless noted.
The mark [19] stands for this setting: measured here: epithelial PC-3E GFP cell survival.
Where [20] appears, read: measured here: mesenchymal TEM4-18 mCherry cell survival.
The mark [21] stands for this setting: measured here: relative caspase fold change +Dox/-Dox.
Where [22] appears, read: measured here: total cells with miR-34 induction, stronger effect = lower value.
Setting [23] is: measured here: total cells without miR-34 induction.

Values joined by “and” are separate entries in the source; they are usually repeats but may differ in a detail not shown here. Identical values can stand only once. Inconclusive results are not listed. For some assays here: Results with a measured potency or affinity are listed apart. Active and inactive are the calls of the source.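 Rule for the calls, unless noted: active = at least 20% inhibition of 6-phosphogluconate dehydrogenase activity; inactive = the rest.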

Sequence of NAD(+) hydrolase SARM1 (Homo sapiens) (Q6SZW1 whole entry, looked up, the tested form may be a part): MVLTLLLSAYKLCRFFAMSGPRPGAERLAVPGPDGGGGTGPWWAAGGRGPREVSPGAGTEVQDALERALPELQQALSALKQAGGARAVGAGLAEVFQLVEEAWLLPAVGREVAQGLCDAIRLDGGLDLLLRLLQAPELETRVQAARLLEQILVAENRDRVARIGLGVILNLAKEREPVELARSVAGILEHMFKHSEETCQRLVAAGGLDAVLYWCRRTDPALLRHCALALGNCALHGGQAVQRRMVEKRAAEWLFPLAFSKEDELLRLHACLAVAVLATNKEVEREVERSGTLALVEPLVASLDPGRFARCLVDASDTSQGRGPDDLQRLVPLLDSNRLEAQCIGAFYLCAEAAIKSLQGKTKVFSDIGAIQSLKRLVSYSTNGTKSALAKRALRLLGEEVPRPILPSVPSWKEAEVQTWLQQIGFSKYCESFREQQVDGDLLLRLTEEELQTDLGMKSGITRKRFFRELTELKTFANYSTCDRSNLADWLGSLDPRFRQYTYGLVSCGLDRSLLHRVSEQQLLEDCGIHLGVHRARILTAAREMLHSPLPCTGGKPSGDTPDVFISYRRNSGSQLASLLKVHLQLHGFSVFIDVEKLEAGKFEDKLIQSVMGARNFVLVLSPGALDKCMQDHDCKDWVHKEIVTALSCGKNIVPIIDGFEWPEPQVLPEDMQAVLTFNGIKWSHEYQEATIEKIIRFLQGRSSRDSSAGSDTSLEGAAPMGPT
Sequence of ATP-dependent translocase ABCB1 (Homo sapiens) (P08183 whole entry, looked up): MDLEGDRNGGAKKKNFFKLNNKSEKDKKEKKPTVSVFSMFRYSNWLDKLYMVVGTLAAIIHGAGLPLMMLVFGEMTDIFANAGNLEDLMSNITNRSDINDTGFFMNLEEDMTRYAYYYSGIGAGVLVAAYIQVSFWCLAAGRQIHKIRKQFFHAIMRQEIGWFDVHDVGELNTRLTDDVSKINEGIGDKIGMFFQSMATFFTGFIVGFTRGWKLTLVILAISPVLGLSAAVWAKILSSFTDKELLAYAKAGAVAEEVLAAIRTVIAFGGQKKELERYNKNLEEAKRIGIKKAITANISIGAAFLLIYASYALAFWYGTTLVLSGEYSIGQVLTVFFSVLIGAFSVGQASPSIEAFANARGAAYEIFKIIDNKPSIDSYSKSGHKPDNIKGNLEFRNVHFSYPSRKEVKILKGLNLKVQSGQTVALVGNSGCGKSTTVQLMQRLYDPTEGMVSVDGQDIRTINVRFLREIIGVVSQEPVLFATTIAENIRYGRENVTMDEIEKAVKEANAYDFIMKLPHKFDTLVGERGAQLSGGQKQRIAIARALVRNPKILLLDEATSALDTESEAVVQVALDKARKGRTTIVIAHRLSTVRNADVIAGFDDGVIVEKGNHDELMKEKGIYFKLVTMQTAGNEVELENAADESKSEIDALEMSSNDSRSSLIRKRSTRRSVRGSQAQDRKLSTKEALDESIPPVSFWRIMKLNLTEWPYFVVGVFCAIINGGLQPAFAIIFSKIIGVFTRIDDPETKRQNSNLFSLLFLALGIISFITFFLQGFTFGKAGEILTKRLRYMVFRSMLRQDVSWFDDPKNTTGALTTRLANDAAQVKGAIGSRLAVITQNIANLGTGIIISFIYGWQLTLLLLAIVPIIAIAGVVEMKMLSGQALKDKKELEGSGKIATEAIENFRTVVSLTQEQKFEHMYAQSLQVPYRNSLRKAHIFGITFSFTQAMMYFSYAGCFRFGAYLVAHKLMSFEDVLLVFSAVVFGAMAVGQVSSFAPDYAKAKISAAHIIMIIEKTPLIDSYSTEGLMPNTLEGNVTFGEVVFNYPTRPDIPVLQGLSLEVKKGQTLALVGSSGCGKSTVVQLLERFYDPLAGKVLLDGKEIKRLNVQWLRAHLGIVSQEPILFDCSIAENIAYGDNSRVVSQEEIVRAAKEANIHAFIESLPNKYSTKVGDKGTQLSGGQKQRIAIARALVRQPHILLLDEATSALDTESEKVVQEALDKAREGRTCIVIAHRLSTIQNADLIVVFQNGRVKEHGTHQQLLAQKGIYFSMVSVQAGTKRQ

Turning to `COc1ccc2c(c1OC)C(=O)O[C@@H]2[C@H]1c2cc3c(cc2CCN1C)OCO3`, the fluorescence slope change in assay [1] was 159% (active). Further, in [2], the survival was 7.17 (inactive). Also, the parasite load remaining in assay [3] was 124% (inactive) and 81.5% (inactive) and 40.1% (inactive). The viability in assay [3] was 101% and 75.4% and 98.1%. The inhibition in [4] is 6.9% (inactive). Moreover, the red/green cell ratio (normalised) in [5] is 1.06 (inactive). In addition, the normalised cell number in assay [5] (setting [19]) was found to be 1.07; in [5] (setting [20]) it was 1.13. Besides, the fold change in assay [6] (stronger effect = lower value) was 0.884 (inactive); in assay [6] (stronger effect = lower value, cell number ratio, induced over uninduced), 0.838 (inactive); in assay [6] (setting [21]), 1.51 and 2.25. In addition, the cell count is 8490 and 11200 in [6] (setting [22]); 10100 and 12700 in [6] (setting [23]). Further, in assay [7], the remaining NAD was 10 nM (inactive). For the same compound, the luciferase signal in assay [8] was 84 AU (inactive).
With `C[C@@H]([C@H](O)c1ccccc1)N(C)C`, the inhibition in assay [9] was -9.65%; in assay [4], 4.3% (inactive). The score in assay [10] is 1.49. In addition, the rescue above control in assay [11] is -3.5. In addition, in [12], the cytochrome c release ratio turned out to be 0.95. The inhibition of aggregation in [13] came out at 81%. In assay [14], this compound registered a glutamate uptake change of 13.8%. This compound also yielded an inclusion score in assay [15] of 2. The compound further registered an aggregation suppression score in assay [16] of 1.19. Moreover, the red/green cell ratio (normalised) in assay [5] was 0.91 (inactive). Besides, the normalised cell number in [5] (setting [19]) came out at 1.19; in [5] (setting [20]), 1.09. The values for the fold change in assay [6] (stronger effect = lower value) and in assay [6] (setting [21]) were 0.94 (inactive) and 0.912, respectively. Also, the values for the cell count in [6] (setting [22]) and in assay [6] (setting [23]) were 8870 and 9440, respectively. In addition, in assay [7], the remaining NAD is 10 nM (inactive). Further, in [8], the luciferase signal is 108 AU (inactive).
On to `CCOP(=S)(OCC)SCn1c(=O)oc2cc(Cl)ccc21`, for which, in assay [4], the inhibition is -13.8% (inactive). Further, the activity remaining in assay [17] is 96.1% (inactive).
The like results for `COc1cc2c(cc1OC)[C@@H]1C(=O)c3ccc(O)c(CC=C(C)C)c3O[C@@H]1CO2` were, in that order, -10.7% (inactive) and 103% (inactive).
The matching figures for `COC(=O)COc1ccc(Cl)cc1Cl`: -25.1% (inactive) and 109% (inactive).
On to `O=C1CCO1`, for which the inhibition in [9] is 12.7%; in [4], -4.86% (inactive). For the same compound, the score in assay [10] came out at 1.2. Besides, the rescue above control in assay [11] was determined as 11.7. In addition, the cytochrome c release ratio in assay [12] stood at 1.11. The inhibition of aggregation in assay [13] came to 22.4%. This compound returned a glutamate uptake change in [14] of 5.98%. The inclusion score in [15] turned out to be 2. In addition, in assay [16], the aggregation suppression score is 1.23. The parasite load remaining in [3] is 165% (inactive) and 39.1% (inactive). The viability in [3] is 91.2% and 89.3%. In addition, the red/green cell ratio (normalised) in assay [5] was 1.22 (inactive). Further, the values for the normalised cell number in [5] (setting [19]) and in [5] (setting [20]) were 0.9 and 1.09, respectively. Besides, the fold change in [6] (stronger effect = lower value) was 0.872 (inactive); in assay [6] (setting [21]), 2.98. Moreover, the cell count in [6] (setting [22]) was 11800; in assay [6] (setting [23]), 13500. Further, the remaining NAD in assay [7] was 10 nM (inactive). Also, the luciferase signal in assay [8] is 100 AU (inactive).
For the compound `O=C(O)CF`, in [4], the inhibition was 10.5% (inactive). The red/green cell ratio (normalised) in assay [5] (counts scaled to control wells, 1 = unselective) was 0.92 (inactive). The normalised cell number in [5] (setting [19]) worked out at 1.09; in assay [5] (setting [20]), 1. Further, the luciferase signal in assay [8] was 80 AU (inactive).
Regarding `COc1cccc2c1cc([N+](=O)[O-])c1c(C(=O)O)cc3c(c12)OCO3`, the inhibition in [4] is -5.9% (inactive). Further, the activity remaining in [17] was 103% (inactive). Besides, the fold change is 1.04 (inactive) in assay [6] (stronger effect = lower value) and 1.14 in assay [6] (setting [21]). The cell count in [6] (setting [22]) turned out to be 4170; in assay [6] (setting [23]) it was 4020. In addition, the fold fluorescence in assay [18] was 4.86 [at 146.5 µM] (inactive). In addition, the luciferase signal in assay [8] was 36 AU (inactive).
Regarding `CNC(=O)N(C)c1nnc(C(C)(C)C)s1`, the inhibition in assay [4] was -12.3% (inactive). For the same compound, the activity remaining in assay [17] is 98% (inactive).

These data come from PubChem BioAssay.
